Assays:
Assay in all cases: log2 ratio of Biotin-Ahx-Ub-VS probe labelling (fragment/DMSO); higher = less target engagement (more negative = stronger competition), active = hit call of the paper (q ≤ 0.05, log2 ratio ≤ -1)
Conditions in all cases: compound concentration: 200 uM; treatment time: 3 h
[1] = target: USP34 (UniProt Q70CQ2)
In short: (§1)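 HEK293T lysate (495 µg per sample, in Tris/CHAPS/IGEPAL buffer with protease inhibitors) was treated in triplicate with fragment at 200 µM or with DMSO for 3 h. It was then treated with Biotin-Ahx-Ub-VS (0.5 µM final) for 1 h. Labelled DUBs were NeutrAvidin-enriched, digested with LysC and trypsin, and run by diaPASEF LC-MS/MS. Spectronaut label-free quantities were global-median-normalised. Values are average log2 ratios fragment/DMSO by unpaired t-test, using proteins with ≥2 unique peptides.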

[2] = target: T1, USP36 (UniProt Q9P275)
T1 sequence (whole entry): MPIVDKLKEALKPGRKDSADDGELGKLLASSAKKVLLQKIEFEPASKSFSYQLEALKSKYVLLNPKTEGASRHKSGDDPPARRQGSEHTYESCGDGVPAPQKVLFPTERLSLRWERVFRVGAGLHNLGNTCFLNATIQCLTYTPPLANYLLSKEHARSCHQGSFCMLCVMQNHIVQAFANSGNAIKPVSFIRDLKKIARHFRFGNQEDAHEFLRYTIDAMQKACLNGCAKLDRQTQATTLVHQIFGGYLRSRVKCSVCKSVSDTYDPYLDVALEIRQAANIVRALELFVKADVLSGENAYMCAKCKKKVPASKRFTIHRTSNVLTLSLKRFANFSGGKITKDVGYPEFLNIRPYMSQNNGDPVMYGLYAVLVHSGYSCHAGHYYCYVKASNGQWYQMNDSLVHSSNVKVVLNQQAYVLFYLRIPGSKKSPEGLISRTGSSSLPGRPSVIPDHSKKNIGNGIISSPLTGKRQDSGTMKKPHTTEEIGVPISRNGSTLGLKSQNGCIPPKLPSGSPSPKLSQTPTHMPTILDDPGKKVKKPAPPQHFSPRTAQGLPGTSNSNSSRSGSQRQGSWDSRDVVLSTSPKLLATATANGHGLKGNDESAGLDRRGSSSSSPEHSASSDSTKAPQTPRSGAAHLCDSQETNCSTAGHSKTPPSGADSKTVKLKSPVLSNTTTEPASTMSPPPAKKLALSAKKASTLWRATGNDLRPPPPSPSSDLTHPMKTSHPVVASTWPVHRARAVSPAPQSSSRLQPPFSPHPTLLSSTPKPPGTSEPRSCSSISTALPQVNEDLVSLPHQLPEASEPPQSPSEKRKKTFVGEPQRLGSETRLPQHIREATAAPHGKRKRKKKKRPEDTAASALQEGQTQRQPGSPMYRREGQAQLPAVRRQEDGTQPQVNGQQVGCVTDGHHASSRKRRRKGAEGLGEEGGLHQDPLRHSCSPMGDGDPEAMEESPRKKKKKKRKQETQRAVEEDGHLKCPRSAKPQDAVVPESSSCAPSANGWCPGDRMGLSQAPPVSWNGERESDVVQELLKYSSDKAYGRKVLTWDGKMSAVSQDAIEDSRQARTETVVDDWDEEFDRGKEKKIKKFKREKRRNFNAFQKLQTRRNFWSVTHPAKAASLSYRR
In short: as §1

[3] = target: T2, USP38 (UniProt Q8NB14)
T2 sequence (whole entry): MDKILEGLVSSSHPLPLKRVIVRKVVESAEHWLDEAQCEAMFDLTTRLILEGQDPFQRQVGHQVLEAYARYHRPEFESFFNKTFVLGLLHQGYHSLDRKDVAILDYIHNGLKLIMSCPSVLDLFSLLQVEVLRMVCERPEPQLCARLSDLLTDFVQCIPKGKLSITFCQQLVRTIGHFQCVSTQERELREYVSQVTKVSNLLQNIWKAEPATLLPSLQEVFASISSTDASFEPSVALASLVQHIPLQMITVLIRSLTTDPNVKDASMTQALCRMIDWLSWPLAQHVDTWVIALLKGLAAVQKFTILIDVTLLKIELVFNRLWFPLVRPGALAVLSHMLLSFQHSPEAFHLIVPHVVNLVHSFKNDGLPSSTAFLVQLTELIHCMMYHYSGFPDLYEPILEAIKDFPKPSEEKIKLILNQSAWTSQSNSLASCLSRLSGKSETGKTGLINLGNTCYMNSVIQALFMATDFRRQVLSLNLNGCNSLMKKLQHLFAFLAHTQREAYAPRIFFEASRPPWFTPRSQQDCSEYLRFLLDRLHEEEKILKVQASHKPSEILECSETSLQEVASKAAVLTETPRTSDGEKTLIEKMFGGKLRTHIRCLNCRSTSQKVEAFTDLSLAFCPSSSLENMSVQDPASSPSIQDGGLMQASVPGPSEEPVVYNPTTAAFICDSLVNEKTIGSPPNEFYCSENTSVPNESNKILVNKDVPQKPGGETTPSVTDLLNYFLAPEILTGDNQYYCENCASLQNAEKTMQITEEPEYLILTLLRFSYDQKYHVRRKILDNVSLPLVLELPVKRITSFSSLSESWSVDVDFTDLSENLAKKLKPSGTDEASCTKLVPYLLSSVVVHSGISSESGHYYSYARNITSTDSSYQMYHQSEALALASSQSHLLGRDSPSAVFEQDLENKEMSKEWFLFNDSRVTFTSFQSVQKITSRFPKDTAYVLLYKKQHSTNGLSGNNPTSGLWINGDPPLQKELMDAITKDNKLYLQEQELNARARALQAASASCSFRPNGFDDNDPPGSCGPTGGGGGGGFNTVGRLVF
In short: as §1

[4] = target: T3, USP39 (UniProt Q53GS9)
T3 sequence (whole entry): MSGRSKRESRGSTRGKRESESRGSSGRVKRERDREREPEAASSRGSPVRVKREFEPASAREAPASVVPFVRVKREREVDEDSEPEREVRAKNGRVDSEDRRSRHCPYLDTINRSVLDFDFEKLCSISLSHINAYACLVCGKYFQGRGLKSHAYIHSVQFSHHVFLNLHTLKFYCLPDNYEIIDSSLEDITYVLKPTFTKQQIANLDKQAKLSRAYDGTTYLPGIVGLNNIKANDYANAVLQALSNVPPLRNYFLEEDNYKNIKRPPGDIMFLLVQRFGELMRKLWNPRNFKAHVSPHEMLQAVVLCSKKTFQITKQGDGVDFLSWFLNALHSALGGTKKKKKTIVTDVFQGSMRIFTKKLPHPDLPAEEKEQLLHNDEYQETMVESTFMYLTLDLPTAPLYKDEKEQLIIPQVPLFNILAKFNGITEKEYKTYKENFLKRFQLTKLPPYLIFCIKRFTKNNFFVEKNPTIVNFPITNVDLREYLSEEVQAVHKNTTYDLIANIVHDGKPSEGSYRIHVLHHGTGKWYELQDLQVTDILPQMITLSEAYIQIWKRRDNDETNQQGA
In short: as §1

[5] = target: T4, USP4 (UniProt Q13107)
T4 sequence (whole entry): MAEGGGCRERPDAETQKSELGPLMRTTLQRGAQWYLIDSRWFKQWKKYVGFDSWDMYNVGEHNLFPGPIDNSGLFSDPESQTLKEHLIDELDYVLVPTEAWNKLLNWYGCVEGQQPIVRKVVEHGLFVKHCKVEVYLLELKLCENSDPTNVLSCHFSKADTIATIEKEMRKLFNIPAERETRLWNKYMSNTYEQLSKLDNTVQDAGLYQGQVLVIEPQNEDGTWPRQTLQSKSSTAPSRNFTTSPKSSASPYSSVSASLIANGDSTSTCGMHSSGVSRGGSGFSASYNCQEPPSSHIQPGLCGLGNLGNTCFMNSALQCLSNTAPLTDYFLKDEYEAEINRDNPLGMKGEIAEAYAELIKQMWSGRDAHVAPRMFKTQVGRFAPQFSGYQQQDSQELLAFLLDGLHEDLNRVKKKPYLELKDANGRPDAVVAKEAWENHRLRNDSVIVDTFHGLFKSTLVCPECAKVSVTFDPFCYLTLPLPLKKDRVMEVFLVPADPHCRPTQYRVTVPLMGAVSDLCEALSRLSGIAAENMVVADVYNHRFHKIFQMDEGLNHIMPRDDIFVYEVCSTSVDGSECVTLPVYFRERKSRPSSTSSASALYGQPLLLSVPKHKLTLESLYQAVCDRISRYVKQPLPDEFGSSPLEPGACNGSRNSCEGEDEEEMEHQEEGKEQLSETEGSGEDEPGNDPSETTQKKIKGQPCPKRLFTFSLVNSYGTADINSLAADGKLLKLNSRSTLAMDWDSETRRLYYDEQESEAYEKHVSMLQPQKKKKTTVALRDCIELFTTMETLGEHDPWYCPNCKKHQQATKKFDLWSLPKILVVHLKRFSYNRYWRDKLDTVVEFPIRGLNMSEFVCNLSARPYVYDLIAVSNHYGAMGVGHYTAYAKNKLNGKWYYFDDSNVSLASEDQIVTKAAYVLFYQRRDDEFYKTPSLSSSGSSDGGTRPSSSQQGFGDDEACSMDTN
In short: as §1

Measured: log2 ratio of Biotin-Ahx-Ub-VS probe labelling

USP34, sequence (Q70CQ2 whole entry, the tested form may be a part): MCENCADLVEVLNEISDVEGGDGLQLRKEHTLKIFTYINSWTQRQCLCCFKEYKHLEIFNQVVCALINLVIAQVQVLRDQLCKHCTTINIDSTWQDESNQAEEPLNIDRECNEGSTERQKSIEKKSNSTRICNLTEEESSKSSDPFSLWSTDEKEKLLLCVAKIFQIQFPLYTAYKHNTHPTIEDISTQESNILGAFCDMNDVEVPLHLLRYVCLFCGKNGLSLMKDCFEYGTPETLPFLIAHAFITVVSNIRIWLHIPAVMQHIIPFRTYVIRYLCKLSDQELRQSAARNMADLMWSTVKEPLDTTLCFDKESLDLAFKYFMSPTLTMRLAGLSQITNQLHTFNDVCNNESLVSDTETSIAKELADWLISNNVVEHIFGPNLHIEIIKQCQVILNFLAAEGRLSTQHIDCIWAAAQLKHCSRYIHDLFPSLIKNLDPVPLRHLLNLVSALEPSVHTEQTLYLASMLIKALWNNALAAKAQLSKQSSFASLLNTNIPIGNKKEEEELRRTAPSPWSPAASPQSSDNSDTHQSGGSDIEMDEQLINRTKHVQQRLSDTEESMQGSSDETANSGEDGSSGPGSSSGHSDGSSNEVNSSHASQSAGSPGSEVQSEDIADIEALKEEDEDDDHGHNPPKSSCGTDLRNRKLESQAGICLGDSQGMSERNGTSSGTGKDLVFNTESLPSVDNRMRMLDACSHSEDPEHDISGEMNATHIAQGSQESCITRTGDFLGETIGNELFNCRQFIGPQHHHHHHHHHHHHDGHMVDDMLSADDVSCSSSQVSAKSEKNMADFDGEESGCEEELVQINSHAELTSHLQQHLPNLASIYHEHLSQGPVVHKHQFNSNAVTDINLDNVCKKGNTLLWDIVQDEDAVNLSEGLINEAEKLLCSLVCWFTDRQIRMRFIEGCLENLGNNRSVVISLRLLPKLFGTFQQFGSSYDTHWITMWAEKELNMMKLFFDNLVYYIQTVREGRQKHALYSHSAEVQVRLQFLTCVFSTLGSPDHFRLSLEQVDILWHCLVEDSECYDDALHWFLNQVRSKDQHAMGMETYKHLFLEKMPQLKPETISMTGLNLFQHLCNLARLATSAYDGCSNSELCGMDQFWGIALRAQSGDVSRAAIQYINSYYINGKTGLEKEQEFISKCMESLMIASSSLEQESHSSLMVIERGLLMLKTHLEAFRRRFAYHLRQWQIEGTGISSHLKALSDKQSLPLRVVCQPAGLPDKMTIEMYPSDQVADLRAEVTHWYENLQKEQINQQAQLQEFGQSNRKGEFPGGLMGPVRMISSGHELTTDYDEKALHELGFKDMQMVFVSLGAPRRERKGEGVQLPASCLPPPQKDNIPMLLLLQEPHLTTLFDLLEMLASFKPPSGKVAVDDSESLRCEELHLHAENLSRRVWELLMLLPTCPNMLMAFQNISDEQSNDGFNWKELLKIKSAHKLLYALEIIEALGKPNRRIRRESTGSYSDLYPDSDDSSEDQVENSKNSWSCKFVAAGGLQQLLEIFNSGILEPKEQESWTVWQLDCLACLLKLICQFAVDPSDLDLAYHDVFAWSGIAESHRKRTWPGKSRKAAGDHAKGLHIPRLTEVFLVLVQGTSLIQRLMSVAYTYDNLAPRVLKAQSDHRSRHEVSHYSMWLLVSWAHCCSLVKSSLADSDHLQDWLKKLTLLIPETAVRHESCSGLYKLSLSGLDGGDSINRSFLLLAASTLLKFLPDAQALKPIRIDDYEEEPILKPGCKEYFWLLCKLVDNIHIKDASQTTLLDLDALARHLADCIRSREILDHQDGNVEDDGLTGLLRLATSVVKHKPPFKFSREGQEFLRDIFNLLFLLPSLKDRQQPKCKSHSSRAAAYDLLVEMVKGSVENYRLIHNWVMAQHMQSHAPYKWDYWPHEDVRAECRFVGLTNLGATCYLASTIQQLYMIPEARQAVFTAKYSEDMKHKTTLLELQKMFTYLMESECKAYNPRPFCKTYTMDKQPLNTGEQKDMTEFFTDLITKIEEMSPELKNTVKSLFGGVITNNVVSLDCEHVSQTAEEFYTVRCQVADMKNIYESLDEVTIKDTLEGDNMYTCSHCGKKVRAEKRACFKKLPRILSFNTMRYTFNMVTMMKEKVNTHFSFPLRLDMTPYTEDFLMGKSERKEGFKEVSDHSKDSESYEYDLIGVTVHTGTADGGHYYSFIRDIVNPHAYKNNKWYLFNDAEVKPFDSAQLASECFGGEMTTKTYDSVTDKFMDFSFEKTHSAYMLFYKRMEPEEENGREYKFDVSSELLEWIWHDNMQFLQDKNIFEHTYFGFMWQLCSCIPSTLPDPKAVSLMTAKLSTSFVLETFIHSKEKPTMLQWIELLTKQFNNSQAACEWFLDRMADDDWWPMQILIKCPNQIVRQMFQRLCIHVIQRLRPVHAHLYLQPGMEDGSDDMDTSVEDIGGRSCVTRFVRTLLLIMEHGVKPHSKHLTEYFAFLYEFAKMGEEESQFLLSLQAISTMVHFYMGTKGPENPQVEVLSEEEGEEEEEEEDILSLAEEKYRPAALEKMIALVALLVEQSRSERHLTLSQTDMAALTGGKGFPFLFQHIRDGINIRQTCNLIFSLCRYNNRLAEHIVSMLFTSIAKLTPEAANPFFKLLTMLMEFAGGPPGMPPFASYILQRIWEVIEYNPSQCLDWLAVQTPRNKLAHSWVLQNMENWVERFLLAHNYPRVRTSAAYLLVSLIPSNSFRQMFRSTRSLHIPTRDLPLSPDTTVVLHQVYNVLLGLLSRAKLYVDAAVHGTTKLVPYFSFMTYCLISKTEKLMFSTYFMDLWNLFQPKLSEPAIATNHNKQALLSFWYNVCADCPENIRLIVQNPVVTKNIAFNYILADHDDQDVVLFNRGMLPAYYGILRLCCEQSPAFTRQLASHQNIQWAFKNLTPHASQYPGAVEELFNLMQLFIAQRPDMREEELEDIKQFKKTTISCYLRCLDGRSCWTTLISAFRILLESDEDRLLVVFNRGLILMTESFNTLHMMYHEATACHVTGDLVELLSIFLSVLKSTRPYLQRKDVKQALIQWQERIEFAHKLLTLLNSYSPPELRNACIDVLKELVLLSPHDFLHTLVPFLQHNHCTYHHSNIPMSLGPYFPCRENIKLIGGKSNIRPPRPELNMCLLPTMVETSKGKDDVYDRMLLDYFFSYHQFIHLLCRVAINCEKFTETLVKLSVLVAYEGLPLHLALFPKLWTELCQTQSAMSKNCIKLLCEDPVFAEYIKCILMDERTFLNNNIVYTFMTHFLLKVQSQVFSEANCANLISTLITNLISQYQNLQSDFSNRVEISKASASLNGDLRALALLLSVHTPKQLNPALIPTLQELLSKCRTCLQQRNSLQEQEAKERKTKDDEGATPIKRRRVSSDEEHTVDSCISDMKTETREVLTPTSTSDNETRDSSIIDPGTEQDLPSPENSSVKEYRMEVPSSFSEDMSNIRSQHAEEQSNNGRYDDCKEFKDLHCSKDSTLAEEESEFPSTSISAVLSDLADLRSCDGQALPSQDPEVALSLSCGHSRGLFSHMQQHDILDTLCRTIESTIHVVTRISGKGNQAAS

Cc1cccc(N(CCC#N)C(=O)CCl)c1C
inactive: [1] -0.119 | [2] -0.0707 | [3] -0.0489 | [4] -0.305 | [5] 0.163
